Assay results reported in PubChem BioAssay (Tox21).
Results filed as inconclusive are left out. Active and inactive are the calls of the source. Unless noted, calls follow the shape of the full dose curve.

Assays:
[1] = Nuclear factor erythroid 2-related factor 2/antioxidant responsive element (Nrf2/ARE) small molecule agonists: qHTS cell viability counter screen in human keratinocytes (AID 1919968; active = well fitted curve in the direction sought with a large enough effect in the repeat runs; an effect the other way counts as inactive or inconclusive; also: nearly all actives have a fitted effect of over 55% in size; also: potency is read from the fitted curve at half-maximal effect)
Method in brief: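 After a 5 h attachment period, ARE-reporter keratinocytes were dosed with compounds in DMSO and then cultured 23 h at 37 C. Cell viability came from CellTiter-Fluor signal read after a further 1 h.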

[2] = Nuclear factor erythroid 2-related factor 2/antioxidant responsive element (Nrf2/ARE) small molecule agonists: luciferase reporter gene qHTS assay in human keratinocytes (AID 1919969); also: nearly all actives have a fitted effect of over 35% in size
[3] = target: KiSS-1 receptor (Homo sapiens) (UniProt Q969F8); experiment: Human kisspeptin (KISS1R) small molecule agonists, calcium flux assay in KISS1R-HEK293 cells (AID 1920064; active = well fitted curve in the direction sought with a large enough effect in the repeat runs; an effect the other way counts as inactive or inconclusive)
KiSS-1 receptor (Homo sapiens), sequence (Q969F8 whole entry, looked up): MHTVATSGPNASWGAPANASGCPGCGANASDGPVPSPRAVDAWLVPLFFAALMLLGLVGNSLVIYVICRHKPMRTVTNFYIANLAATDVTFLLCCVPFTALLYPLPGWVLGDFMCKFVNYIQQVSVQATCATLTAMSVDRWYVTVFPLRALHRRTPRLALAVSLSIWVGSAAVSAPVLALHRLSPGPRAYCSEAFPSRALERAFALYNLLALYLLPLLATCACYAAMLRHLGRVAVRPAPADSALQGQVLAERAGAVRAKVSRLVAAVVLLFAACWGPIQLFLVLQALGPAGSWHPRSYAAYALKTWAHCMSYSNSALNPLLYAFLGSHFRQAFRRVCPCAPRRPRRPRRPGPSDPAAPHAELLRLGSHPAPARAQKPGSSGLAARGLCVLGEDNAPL
Method in brief: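 Kinetic calcium assay, 1 s sampling over 3 min at Ex/Em 480/540, in HEK293 cells engineered with human KISS1R; compounds delivered in DMSO after 1 h dye loading.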

[4] = G protein-coupled receptor (GPCR) small molecule agonists, calcium flux assay: HEK293 wild type cell line counter screen (AID 1920065)
Method in brief: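 Calcium-sensitive dye, loaded 1 h at 37 C into cells cultured 18 h, reports compound-evoked calcium release as fluorescence (Ex/Em 480/540), measured over 3 min. Agonist mode; 15-point titrations, triplicate.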

[5] = p53 small molecule agonists, cell-based qHTS assay with human liver microsomes: qHTS cell viability counter screen (AID 1963579); also: nearly all actives have a fitted effect of over 45% in size
Method in brief: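 p53RE-bla cells (4,000/well) were pre-incubated 5 h at 37 C, then given compounds in DMSO plus human liver microsomes (0.5 mg/mL final) and NADPH (0.5 mg/mL final) for 16 h at 37 C. Viability was read by CellTiter-Glo luminescence.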

[6] = p53 small molecule agonists, cell-based qHTS assay with rat liver microsomes: qHTS cell viability counter screen (AID 1963580); also: nearly all actives have a fitted effect of over 45% in size
Method in brief: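 HCT-116 p53RE-bla, 4,000 cells/well, 5 h pre-incubation; cpd + rat liver microsomes 0.5 mg/mL + NADPH 0.5 mg/mL (final); 16 h, 37 C; CellTiter-Glo, 30 min RT; luminescence.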

[7] = p53 small molecule agonists, cell-based qHTS assay: qHTS cell viability counter screen (AID 1963581); also: nearly all actives have a fitted effect of over 45% in size
Method in brief: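 Following 5 h attachment, HCT-116 p53RE-bla cells took up compound for 16 h at 37 C; the reporter was read with B/G FRET substrate (2 h RT), and viability then via CellTiter-Glo ATP luminescence.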

[8] = target: 5-hydroxytryptamine receptor 2A (Homo sapiens) (UniProt P28223); experiment: 5-hydroxytryptamine receptor 2A (HTR2A) small molecule antagonists, cell-based qHTS assay (AID 1963586); also: nearly all actives have a fitted effect of over 45% in size
5-hydroxytryptamine receptor 2A (Homo sapiens), sequence (P28223 whole entry, looked up): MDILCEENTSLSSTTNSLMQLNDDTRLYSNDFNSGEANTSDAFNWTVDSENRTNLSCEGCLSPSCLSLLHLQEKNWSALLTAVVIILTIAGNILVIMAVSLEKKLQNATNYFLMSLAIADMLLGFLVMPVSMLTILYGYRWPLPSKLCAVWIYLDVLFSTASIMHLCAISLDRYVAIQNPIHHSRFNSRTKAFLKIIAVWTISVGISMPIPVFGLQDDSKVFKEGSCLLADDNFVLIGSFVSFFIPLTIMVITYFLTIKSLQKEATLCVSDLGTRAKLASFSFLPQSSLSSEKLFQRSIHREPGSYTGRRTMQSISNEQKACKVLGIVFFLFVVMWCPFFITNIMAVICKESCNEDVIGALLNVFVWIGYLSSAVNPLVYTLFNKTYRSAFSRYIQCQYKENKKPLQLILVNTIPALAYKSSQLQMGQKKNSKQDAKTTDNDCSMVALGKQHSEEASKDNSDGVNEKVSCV
Method in brief: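 Antagonist-mode intracellular calcium assay: DOI (4 nM) added after 5 min compound pre-incubation at room temperature to dye-loaded HTR2A-CHO cells. Fluorescence followed for 3 min, sampled every second.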

[9] = target: 5-hydroxytryptamine receptor 2A (Homo sapiens) (UniProt P28223); experiment: 5-hydroxytryptamine receptor 2A (HTR2A) small molecule agonists, cell-based qHTS assay (AID 1963587); also: nearly all actives have a fitted effect of over 30% in size; also: potency is read from the fitted curve at half-maximal effect
Method in brief: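 Kinetic calcium-flux fluorescence (2 min, 1 sec intervals) after compound addition in agonist mode. HTR2A-CHO cells were cultured 18 h, then dye-loaded 1 h at 37 C.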

[10] = target: Muscarinic acetylcholine receptor M1 (Homo sapiens) (UniProt P11229); experiment: Cholinergic receptor muscarinic 1 (CHRM1) small molecule antagonists, cell-based qHTS assay (AID 1963588); also: nearly all actives have a fitted effect of over 40% in size
Muscarinic acetylcholine receptor M1 (Homo sapiens), sequence (P11229 whole entry, looked up): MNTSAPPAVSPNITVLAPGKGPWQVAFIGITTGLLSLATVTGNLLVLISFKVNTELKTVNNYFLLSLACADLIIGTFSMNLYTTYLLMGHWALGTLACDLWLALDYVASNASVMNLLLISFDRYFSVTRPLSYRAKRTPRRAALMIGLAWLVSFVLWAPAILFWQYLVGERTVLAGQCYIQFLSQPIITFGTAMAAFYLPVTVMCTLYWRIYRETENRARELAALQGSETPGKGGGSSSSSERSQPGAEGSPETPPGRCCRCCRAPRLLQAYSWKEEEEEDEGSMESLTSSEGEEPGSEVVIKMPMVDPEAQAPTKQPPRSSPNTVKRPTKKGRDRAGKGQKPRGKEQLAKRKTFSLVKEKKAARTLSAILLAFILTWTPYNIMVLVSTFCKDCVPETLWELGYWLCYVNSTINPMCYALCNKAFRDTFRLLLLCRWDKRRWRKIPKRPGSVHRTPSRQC
Method in brief: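 CHRM1-CHO calcium-flux assay, antagonist mode. Cells were seeded 18 h, dye-loaded 1 h at 37 C and given compound for 5 min at RT, then acetylcholine was added at 50nM. FDSS fluorescence was read 3 min; 15 concentrations, three runs.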

[11] = target: Muscarinic acetylcholine receptor M1 (Homo sapiens) (UniProt P11229); experiment: Cholinergic receptor muscarinic 1 (CHRM1) small molecule agonists, cell-based qHTS assay (AID 1963589); also: nearly all actives have a fitted effect of over 35% in size
Method in brief: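 Measures agonist-induced intracellular calcium rise. Stable human CHRM1 CHO line, 1 h dye load at 37 C, compounds from DMSO, kinetic fluorescence read.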

[12] = cAMP Responsive Elements (CRE) small molecule agonists, cell-based qHTS assay (AID 1963590)
Method in brief: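 A CRE-responsive beta-lactamase reporter in HEK 293T cells was used. Treatment ran 3 h at 37 C; detection used LiveBLAzer B/G FRET substrate for 2 h at room temperature.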

[13] = cAMP Responsive Elements (CRE) small molecule antagonists, cell-based qHTS assay (AID 1963591; active = well fitted inhibition curve with a large enough effect in the signal ratio in the repeat runs, not every such curve was filed as active; the % refers to the signal ratio)
Method in brief: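 HEK293T cells carrying a CRE-driven beta-lactamase reporter receive compound and NKH477 (0.25 uM final) for 3 h. Fluorescence from LiveBLAzer B/G FRET substrate is read after 2 h at room temperature.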

[14] = target: Beta-2 adrenergic receptor (Homo sapiens) (UniProt P07550); experiment: Adrenergic beta2 receptor (ADRB2) small molecule agonists, cell-based qHTS assay (AID 1963593);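 also: CHO cells stably overexpressing human ADRB2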
Beta-2 adrenergic receptor (Homo sapiens), sequence (P07550 whole entry, looked up): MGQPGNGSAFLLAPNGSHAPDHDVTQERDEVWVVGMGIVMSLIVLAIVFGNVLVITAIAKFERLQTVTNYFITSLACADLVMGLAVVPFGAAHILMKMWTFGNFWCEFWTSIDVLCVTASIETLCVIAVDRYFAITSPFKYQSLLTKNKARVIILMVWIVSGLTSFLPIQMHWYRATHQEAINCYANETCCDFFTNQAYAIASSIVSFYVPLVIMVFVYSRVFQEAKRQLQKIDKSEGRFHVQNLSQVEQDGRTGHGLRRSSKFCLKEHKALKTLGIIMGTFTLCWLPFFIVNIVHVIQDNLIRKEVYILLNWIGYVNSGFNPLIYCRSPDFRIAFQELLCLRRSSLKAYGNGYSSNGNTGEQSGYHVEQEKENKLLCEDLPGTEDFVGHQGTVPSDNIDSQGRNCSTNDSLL
Method in brief: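 CHO cells stably over-expressing ADRB2 were plated overnight at 37C, then dosed with compounds plus a stimulation mix containing 100uM IBMX and 25uM Ro-20-1724 for 0.5hr at room temperature. cAMP was measured by HTRF competition, 1hr.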

[15] = target: D(2) dopamine receptor (Homo sapiens) (UniProt P14416); experiment: Dopamine D2 receptor (DRD2) small molecule agonists, cell-based qHTS assay (AID 1963594); also: nearly all actives have a fitted effect of over 35% in size
D(2) dopamine receptor (Homo sapiens), sequence (P14416 whole entry, looked up): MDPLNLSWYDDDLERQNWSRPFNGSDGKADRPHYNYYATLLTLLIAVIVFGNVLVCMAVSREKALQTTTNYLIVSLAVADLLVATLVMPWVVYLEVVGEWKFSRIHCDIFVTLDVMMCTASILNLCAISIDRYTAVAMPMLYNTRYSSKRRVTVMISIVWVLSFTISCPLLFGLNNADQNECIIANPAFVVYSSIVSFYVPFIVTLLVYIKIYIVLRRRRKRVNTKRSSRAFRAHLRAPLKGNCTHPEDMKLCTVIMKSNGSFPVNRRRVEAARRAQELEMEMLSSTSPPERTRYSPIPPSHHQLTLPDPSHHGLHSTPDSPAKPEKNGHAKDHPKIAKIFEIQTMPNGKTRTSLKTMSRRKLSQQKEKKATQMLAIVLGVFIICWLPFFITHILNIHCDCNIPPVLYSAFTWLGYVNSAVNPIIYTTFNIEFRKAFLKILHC
Method in brief: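 cAMP accumulation in DRD2-HEK293 cells measured by HTRF after 1 h detection; compounds added 10 min before NKH477 (200nM […]) forskolin-analogue stimulation, 30 min at room temperature, with Ro20-1724 present at 0.1 mM final.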

[16] = target: D(2) dopamine receptor (Homo sapiens) (UniProt P14416); experiment: Dopamine D2 receptor (DRD2) small molecule antagonists, cell-based qHTS assay (AID 1963595; active = well fitted inhibition curve with a large enough effect in the signal ratio in the repeat runs, with a control signal flat; the % refers to the signal ratio)
Method in brief: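 Human DRD2 antagonist qHTS measuring cAMP by HTRF. The cells are exposed to compound for 10 min, then to NKH477 (200 nM) and quinpirole (12 nM) for 30 min at RT, with Ro20-1724 (0.1 mM) present throughout.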

[17] = target: Beta-2 adrenergic receptor (Homo sapiens) (UniProt P07550); experiment: Adrenergic beta2 receptor (ADRB2) small molecule antagonists, cell-based qHTS assay (AID 1963592); also: series mostly up to about 92 µM; nearly all actives have a fitted effect of over 50% in size
Method in brief: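 Cells (CHO, stable ADRB2 overexpression) incubated 18-20hr at 37C; compounds added from DMSO; agonist mix (1nM isoproterenol, 100uM IBMX, 25uM Ro-20-1724) added; 0.5hr RT; d2-cAMP and anti-cAMP-cryptate added; 1hr RT; 665/615 nm read.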

[18] = p53 small molecule agonists, cell-based qHTS assay with human liver microsomes (AID 1963577)
Method in brief: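 p53RE-bla reporter cells were pre-incubated 5 h at 37 C, then treated with compounds plus human liver microsomes (0.5 mg/mL final) and NADPH (0.5 mg/mL final) for 16 h at 37 C. Beta-lactamase activity was read by LiveBLAzer fluorescence after 2 h at room temperature.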

[19] = p53 small molecule agonists, cell-based qHTS assay with rat liver microsomes (AID 1963578)
Method in brief: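 p53RE-bla cells were exposed to compounds together with rat liver microsomes (0.5 mg/mL final) and NADPH (0.5 mg/mL final) for 16 h at 37 C, then read by LiveBLAzer beta-lactamase fluorescence after 2 h at room temperature.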

[20] = p53 small molecule agonists, cell-based qHTS assay (AID 1963582; active = well fitted activation curve with a large enough effect in the signal ratio in the repeat runs, not every such curve was filed as active; the % refers to the signal ratio)
Method in brief: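 In this cell-based concentration-response screen, a p53 response element drives beta-lactamase; cells received DMSO-borne compounds after 5 h culture and were incubated a further 16 h before FRET substrate development.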
% is scaled to controls: 0 for no effect and ±100 for the full control effect.

Cc1ccccc1N=C(N)N=C(N)N
inactive: Potency [1] | Potency [2] | Potency [3] | Potency [4] | Potency [5] | Potency [6] | Potency [7] | Potency [8] | Potency [9] | Potency [10] | Potency [11] | Potency [12] | Potency [13] | Potency [14] | Potency [15] | Potency [16]

Cc1cc(=O)c2c(O)c3c(O)cc(=O)c4c3c3c(cc(O)c1c23)C(C)(C)C=4O
active: Potency [1] 4.11 µM | Potency [9] 0.657 µM
inactive: activity, positive = activation [2] 7.38% [at 19 µM] | activation [3] 3.73% [at 15.8 µM] | activation [4] 4.32% [at 11.8 µM] | activity change, negative = cytotoxicity [5] -4.38% [at 13.5 µM] | activity change, negative = cytotoxicity [6] -8.38% [at 13.5 µM] | activity, negative = inhibition [8] 1.4% [at 12.7 µM] | activity, negative = inhibition [10] 5.23% [at 12.6 µM] | activation [11] 13.3% [at 15.8 µM] | activity change, negative = inhibition [17] 0.889% [at 19 µM] | activation [14] 3.3% [at 19 µM] | activation [15] -19.9% [at 19 µM] | activity change, negative = inhibition [16] 5.59% [at 18.9 µM]

CCCC(=O)O[C@]1(C(=O)CO)CC[C@H]2[C@@H]3CCC4=CC(=O)CC[C@]4(C)[C@H]3[C@@H](O)C[C@@]21C
inactive: Potency [1] | Potency [2] | Potency [3] | Potency [4] | Potency [5] | Potency [6] | Potency [7] | Potency [8] | Potency [9] | Potency [11] | Potency [12] | Potency [17] | Potency [15] | Potency [16]

CN1C(C(=O)Nc2ccccn2)=C(O)c2sccc2S1(=O)=O
inactive: Potency [1] | Potency [2] | Potency [3] | Potency [4] | Potency [5] | Potency [6] | Potency [7] | Potency [12] | Potency [13] | Potency [17] | Potency [14] | Potency [15] | Potency [16]

CCCCC(CC)COS(=O)(=O)O (stereo not given)
inactive: Potency [1] | Potency [2] | Potency [3] | Potency [4] | Potency [5] | Potency [6] | Potency [7] | Potency [8] | Potency [9] | Potency [11] | Potency [12] | Potency [17] | Potency [15] | Potency [16]

Oc1ccc2c(c1)Cc1ccccc1-2
inactive: Potency [1] | Potency [2] | Potency [3] | Potency [4] | Potency [5] | Potency [6] | Potency [7] | Potency [8] | Potency [9] | Potency [10] | Potency [11] | Potency [12] | Potency [13] | Potency [17] | Potency [15] | Potency [16]

C[C@H](CCC(=O)O)[C@H]1CC[C@H]2[C@@H]3CC[C@@H]4C[C@H](O)CC[C@]4(C)[C@H]3C[C@H](O)[C@]12C
inactive: Potency [1] | Potency [2] | Potency [3] | Potency [18] | Potency [19] | Potency [5] | Potency [6] | Potency [20] | Potency [8] | Potency [9] | Potency [17] | Potency [15] | Potency [16]
